Hits are enriched below; roughly 8.7% of the tested compounds scored in any of these assays.
JMJD2A Tudor: qHTS Assay for Inhibitors of JMJD2A-Tudor Domain. Potency, µM (top dose mostly 114 µM), for the others: at the top dose activity change, negative = inhibition, actives largely listed as inhibitors. AlphaScreen JMJD2A-Tudor / H3K4me3 peptide binding. Lysine-specific demethylase 4A (Homo sapiens), O75164. actives 4.4% (n = 390,000); also: % is scaled to controls: 0 for no effect and ±100 for the full control effect; nearly all actives have a fitted effect of over 50% in size
HP1b binding inh: HTS for Inhibitors of HP1-beta Chromodomain Interactions with Methylated Histone Tails. Chromobox protein homolog 1 (Homo sapiens), P83916. Potency, µM (series often up to 114 µM), for inactives: top-dose activity change, negative = inhibition, usual class: inhibitors. actives 0.56% (n = 390,000). AlphaScreen HP1-beta / biotin-H3K9me3 peptide binding; also: nearly all actives have a fitted effect of over 70% in size
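Compound inhibition of the preformed complex between 50 nM HP1-beta and 50 nM biotinylated H3K9me3 peptide was read by AlphaScreen. Buffer was PBS pH 7.4 with 0.01% Tween-20. Incubations ran 30 min at room temperature, with 10 ug/mL donor/acceptor beads.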
Sfp inh: qHTS Assay for Inhibitors of Bacillus subtilis Sfp phosphopantetheinyl transferase (PPTase). actives 3.5% (n = 310,000). Potency, µM, for inactives: largest response in the series, negative = inhibition, usual class: inhibitors. 4'-phosphopantetheinyl transferase ffp (Bacillus subtilis), Q9F4F7. Biochemical Sfp PPTase activity, qHTS;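 also: the enzyme is Sfp with the accession as filed and its product quenches rhodamine fluorescence; 0% = enzyme reaction without inhibitor and -100% = no enzyme wells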
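With Hepes-Na pH 7.6 buffer containing 10 mM MgCl2, Sfp (15 nM) modified BHQ-2-YbbR (12.5 uM) using rhodamine-CoA (5 uM). Two reads 30 minutes apart at 525/598 nm yielded each well's rate.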
BAZ2B inh: qHTS Assay for Inhibitors of BAZ2B; AlphaScreen BAZ2B-H3K14Ac peptide displacement; AID 504333, 2011; Potency, µM (top dose mostly 114 µM), for inactives: at the top dose activity change, negative = inhibition, actives largely listed as inhibitors; actives 4.4% (n = 360,000); also: % is scaled to controls: 0 for no effect and ±100 for the full control effect; nearly all actives have a fitted effect of over 60% in size
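In this displacement format the biotinylated H3(5-23) peptide acetylated at Lys14 serves as ligand at 50 nM, with BAZ2B at 50 nM in PBS pH 7.4 containing 0.01% Tween-20. Donor and acceptor beads are 10 ug/mL final.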
ALOX12 inh: Primary qHTS assay for inhibitors of human arachidonate 12S-lipoxygenase (ALOX12): Round 2. Polyunsaturated fatty acid lipoxygenase ALOX12 (Homo sapiens), P18054. purified 12hLO, xylenol orange hydroperoxide absorbance. Potency, µM (top dose mostly 108 µM), for the others: at the highest dose activity change, negative = inhibition, actives largely listed as inhibitors. actives 1.1% (n = 580,000). AID 1671190, 2021; also: % is scaled to controls: 0 for no effect and ±100 for the full control effect
Target sequence (P18054 whole entry, looked up): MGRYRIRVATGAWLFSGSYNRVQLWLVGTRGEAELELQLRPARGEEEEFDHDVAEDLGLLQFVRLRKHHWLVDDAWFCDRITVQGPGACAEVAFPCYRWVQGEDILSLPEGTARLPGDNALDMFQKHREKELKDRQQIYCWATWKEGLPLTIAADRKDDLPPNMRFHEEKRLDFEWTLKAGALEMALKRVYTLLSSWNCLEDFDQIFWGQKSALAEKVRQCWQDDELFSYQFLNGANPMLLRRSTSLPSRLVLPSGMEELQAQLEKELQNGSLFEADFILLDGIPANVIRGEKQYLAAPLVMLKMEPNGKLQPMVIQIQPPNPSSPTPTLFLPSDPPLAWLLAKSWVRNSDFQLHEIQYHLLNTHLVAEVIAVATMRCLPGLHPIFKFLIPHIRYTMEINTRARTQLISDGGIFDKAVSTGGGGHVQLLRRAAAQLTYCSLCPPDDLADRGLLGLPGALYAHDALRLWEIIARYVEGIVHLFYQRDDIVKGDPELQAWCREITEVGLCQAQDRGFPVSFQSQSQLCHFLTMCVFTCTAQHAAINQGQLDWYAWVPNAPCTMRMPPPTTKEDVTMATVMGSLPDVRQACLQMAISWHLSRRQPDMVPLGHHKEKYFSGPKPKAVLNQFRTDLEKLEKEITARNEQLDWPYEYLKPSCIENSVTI
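Hydroperoxide product was detected by ferrous iron/xylenol orange as the 573 to 405 nm absorbance ratio. Arachidonic acid at 40 uM (final) was turned over for 30 min at room temperature by 150 nM human 12hLO, pH 7.0 Hepes buffer, after 15 min compound preincubation.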
G9a block: qHTS Assay for Inhibitors of Histone Lysine Methyltransferase G9a; actives 8.8% (n = 350,000); Histone-lysine N-methyltransferase EHMT2 (Homo sapiens), Q96KQ7; G9a H3K9 monomethylation, AlphaScreen, 2 h; Potency, µM (titrated, usually from 102 µM), without a hit: top-dose activity, negative = inhibition, most hits filed as inhibitors; also: % is scaled to controls: 0 for no effect and ±100 for the full control effect; nearly all actives have a fitted effect of over 75% in size
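G9a (20 nM) was preincubated 15 min with compound, then reacted 2 h at room temperature with 500 nM biotin-H3K9 peptide and 20 µM SAM. Monomethyl-H3K9 detected by AlphaScreen using anti-H3K9me1 antibody.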
The depositor's hits bear a star; i = inactive; ? = inconclusive; . = no result shown; ! = not confirmed by another sample; [ ] = another dose, or the depositor's remark. Calls follow the shape of the dose curve; as a rule, active = well fitted curve in the direction sought with a large enough effect; inconclusive = small, poorly fitted or top-dose-only effect, or another doubt; inactive = no such curve, though single readings can be large; an effect the other way counts as inactive or inconclusive. Potency is read from the fitted curve at half-maximal effect.

SMILES	JMJD2A Tudor	HP1b binding inh	Sfp inh	BAZ2B inh	ALOX12 inh	G9a block
CCOc1ccc(-c2csc(NC(=O)c3ccco3)n2)cc1	-22%	11%	-7%	-6%	?	40µM*
Cn1c(-c2ccc(-c3ccccc3)cc2)c[nH]c1=S	?	-4%	-23%	-34%	40µM*	14µM*
COc1ccc(N2CCCC2)c(NC(=O)COc2ccccc2)c1	?	?	-19%	?	5%	40µM*
O=S1(=O)N=C(Oc2ccc(Cl)cc2)c2ccccc21	100µM*	.	.	.	.	.
CCOc1ccc(NC(=O)c2ccccn2)cc1	16µM*	18%	10%	8%	-11%	-4%[59 µM]
CCOc1ccccc1Nc1ccc(C(=O)O)cc1NC(C)=O	-9%	28%	56µM*	-18%	9%	-34%[59 µM]
Cc1cc2cc(CNS(=O)(=O)c3ccccc3)ccc2n1C	?	-5%	-20%	?	-29%	50µM*
c1ccc2c(-c3nc(-c4ccncc4)no3)cccc2c1	8%	128%	10µM*	75%	-14%	29%[12.7 µM]
CN(C)C(=S)N=Nc1[nH]c2ccccc2c1O	-25%	8%	-19%	-35%	-22%	7.9µM*
COc1ccc(/C=N/NC(=O)c2nn(-c3ccccc3)c(=O)c3c(N)scc23)cc1	5.6µM*	?	7.1µM*	40µM*	?	0.35µM*
O=C(CCc1nnc2ccc(N3CCCCC3)nn12)N1CCCC1	.	.	.	.	23%	.
COc1ccc2nc3n(c2c1)[C@@H](CNCc1ccc(C(F)(F)F)cc1)COC3	.	.	.	.	32%[176 µM]	.
CN(C)c1ccc(-c2noc(C3CCN(S(=O)(=O)c4cccc(Cl)c4)CC3)n2)cc1	?	2%	13%	?	-12%	?
CCOc1cccc(-c2nnc3sc(-c4cc(OC)c(OC)c(OC)c4)nn23)c1	-17%	14%	-12%	10%	2%	79µM*
Cc1nc2nc(-c3ccc(Cl)cc3)cn2nc1C	6%	42%	11%	0%	-24%	27%[12.7 µM]
CCCNC(=O)N[C@@H]1CCC[C@@H](C(=O)N(CC)CC)CC(=O)N(C)C1	.	.	.	.	40µM*	.
CCN1c2cc(C(=O)Nc3cccc(SC)c3)ccc2C(=O)N2CCCCC21 (stereo unspecified)	.	.	.	.	7%	.
CCCCNc1c(-c2ccc(OC)c(Sc3ccc(OC)cc3)c2)nc2ccccn12	45µM*	-16%	.	40µM*	.	-3%[12.7 µM]
Cc1ccc(Cc2c(-c3ccco3)nc3c(C)cc(Br)cn23)cc1	.	.	.	.	14µM*	.
Oc1ccc2oc3c(c2c1C=NCc1ccncc1)CCCC3	-6%	31%	50µM*	70%	?	71µM*
Cc1ccc(-c2nc3c4ccccc4ccn3c2Cc2cccc(Cl)c2)cc1	.	.	.	.	-5%	.
Oc1c(Br)cc(Br)cc1/C=N/N1CCN(Cc2ccccc2)CC1	-27%	14%	15%	0%	-27%	-10%[59 µM]
NC(=S)N/N=C/c1ccc(-c2ccc(Cl)c(Cl)c2)o1	-28%	3%	45µM*	?	?	-35%[59 µM]
Cc1cnc(C(=O)Nc2nnc(C)s2)cn1	1.1µM*	33%	79µM*	?	0%	2µM*
O=C(NC1(O)C(=O)c2ccccc2C1=O)c1ccccc1	-5%	44%	?	-3%	32µM*	45µM*
SMILES	JMJD2A Tudor	HP1b binding inh	Sfp inh	BAZ2B inh	ALOX12 inh	G9a block
CCOC(=O)c1ccccc1NC(=O)c1ccccc1SC	72%	61%	-25%	29%	?	?
COc1ccccc1OCCOCCOc1ccc(C)cc1Br	104%	244%	-6%	140%	-13%	142%[59 µM]
CN1C2CCC1/C(=C\c1ccc(F)cc1)C(=O)/C2=C/c1ccc(F)cc1	-31%	2%	7%	-34%	-13%	-3%
CC1Cc2cc(/C(O)=C3/C(=O)C(=O)N(CCN4CCOCC4)C3c3cccc(O)c3)ccc2O1 (stereo unspecified)	-23%	27%	7%	-6%	-12%	?
O=C1CC(c2noc(-c3nccc4ccccc34)n2)CN1C1CCCCC1 (stereo unspecified)	.	.	.	.	35%	.
CCOc1ccc2c(=O)c(Oc3ccc(C(=O)OC)cc3)c(C)oc2c1	.	.	.	.	26%	.
COc1ccccc1-n1cc(-c2ccc(Cl)cc2)[nH]c1=O	-22%[57.1 µM]	-9%	-4%	?	-25%	56µM*
COc1ccc(CN(Cc2cccc(C#N)c2)C2CC2)cc1	.	.	.	.	-3%	.
Cc1ccc(C)c(NC(=O)CN(C)C(=O)CSCc2c(C)noc2C)c1	-4%	23%	.	11%	-9%	32µM*
CN(C)C1(C#CCCCCC#CC2(N(C)C)CCCCC2)CCCCC1	.	.	.	.	-10%	.
CCCC(C(=O)Nc1nc2ccc(OC)cc2s1)c1ccccc1 (stereo unspecified)	.	.	.	.	-13%	.
NC(=O)CN1CCC(C(=O)N2C[C@@H](C(=O)O)[C@H](c3ccccc3)C2)CC1	.	.	.	.	0%	.
O=c1c(-c2ccccc2)c[nH]n1-c1cccc([N+](=O)[O-])c1	-30%	-31%	11%	?	-20%	?

Screening data as filed in PubChem.
